Assay results reported in the supplement of paper PMC10849652.
Targets with a hit are over-represented here; the source holds about 7,900 in all. About 0.6% of all pairs of compound and target were hits.

Each target was assayed with c1cc(OCCN2CCCCC2)cc(-c2n[nH]c3ccc(-c4nnc[nH]4)cc23)c1 (assay: log2 fold change, soluble protein after heating vs DMSO (PISA); higher = thermal stabilisation; K562 cells, 10 uM, 30 min; active = over 0.2 and 3.5 SD of the protein, either way, in both replicates (recomputed)).
Method in brief: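 Aliquots of K562 cells (2×10^6 cells/mL) treated with 10 μM compound for 30 min were heated for 3 min over 48°C-58°C. After pooling and extraction in PBS with 0.5% NP-40 at 4°C, soluble protein from a 21,000xg, 90 min spin was quantified by TMTpro 16plex LC-MS/MS with channel sums equalised. Thermal stability is expressed against control samples, from duplicates, as a log2 fold change.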

Chain of UniProt Q6ZRS2 (Q6ZRS2 whole entry, looked up): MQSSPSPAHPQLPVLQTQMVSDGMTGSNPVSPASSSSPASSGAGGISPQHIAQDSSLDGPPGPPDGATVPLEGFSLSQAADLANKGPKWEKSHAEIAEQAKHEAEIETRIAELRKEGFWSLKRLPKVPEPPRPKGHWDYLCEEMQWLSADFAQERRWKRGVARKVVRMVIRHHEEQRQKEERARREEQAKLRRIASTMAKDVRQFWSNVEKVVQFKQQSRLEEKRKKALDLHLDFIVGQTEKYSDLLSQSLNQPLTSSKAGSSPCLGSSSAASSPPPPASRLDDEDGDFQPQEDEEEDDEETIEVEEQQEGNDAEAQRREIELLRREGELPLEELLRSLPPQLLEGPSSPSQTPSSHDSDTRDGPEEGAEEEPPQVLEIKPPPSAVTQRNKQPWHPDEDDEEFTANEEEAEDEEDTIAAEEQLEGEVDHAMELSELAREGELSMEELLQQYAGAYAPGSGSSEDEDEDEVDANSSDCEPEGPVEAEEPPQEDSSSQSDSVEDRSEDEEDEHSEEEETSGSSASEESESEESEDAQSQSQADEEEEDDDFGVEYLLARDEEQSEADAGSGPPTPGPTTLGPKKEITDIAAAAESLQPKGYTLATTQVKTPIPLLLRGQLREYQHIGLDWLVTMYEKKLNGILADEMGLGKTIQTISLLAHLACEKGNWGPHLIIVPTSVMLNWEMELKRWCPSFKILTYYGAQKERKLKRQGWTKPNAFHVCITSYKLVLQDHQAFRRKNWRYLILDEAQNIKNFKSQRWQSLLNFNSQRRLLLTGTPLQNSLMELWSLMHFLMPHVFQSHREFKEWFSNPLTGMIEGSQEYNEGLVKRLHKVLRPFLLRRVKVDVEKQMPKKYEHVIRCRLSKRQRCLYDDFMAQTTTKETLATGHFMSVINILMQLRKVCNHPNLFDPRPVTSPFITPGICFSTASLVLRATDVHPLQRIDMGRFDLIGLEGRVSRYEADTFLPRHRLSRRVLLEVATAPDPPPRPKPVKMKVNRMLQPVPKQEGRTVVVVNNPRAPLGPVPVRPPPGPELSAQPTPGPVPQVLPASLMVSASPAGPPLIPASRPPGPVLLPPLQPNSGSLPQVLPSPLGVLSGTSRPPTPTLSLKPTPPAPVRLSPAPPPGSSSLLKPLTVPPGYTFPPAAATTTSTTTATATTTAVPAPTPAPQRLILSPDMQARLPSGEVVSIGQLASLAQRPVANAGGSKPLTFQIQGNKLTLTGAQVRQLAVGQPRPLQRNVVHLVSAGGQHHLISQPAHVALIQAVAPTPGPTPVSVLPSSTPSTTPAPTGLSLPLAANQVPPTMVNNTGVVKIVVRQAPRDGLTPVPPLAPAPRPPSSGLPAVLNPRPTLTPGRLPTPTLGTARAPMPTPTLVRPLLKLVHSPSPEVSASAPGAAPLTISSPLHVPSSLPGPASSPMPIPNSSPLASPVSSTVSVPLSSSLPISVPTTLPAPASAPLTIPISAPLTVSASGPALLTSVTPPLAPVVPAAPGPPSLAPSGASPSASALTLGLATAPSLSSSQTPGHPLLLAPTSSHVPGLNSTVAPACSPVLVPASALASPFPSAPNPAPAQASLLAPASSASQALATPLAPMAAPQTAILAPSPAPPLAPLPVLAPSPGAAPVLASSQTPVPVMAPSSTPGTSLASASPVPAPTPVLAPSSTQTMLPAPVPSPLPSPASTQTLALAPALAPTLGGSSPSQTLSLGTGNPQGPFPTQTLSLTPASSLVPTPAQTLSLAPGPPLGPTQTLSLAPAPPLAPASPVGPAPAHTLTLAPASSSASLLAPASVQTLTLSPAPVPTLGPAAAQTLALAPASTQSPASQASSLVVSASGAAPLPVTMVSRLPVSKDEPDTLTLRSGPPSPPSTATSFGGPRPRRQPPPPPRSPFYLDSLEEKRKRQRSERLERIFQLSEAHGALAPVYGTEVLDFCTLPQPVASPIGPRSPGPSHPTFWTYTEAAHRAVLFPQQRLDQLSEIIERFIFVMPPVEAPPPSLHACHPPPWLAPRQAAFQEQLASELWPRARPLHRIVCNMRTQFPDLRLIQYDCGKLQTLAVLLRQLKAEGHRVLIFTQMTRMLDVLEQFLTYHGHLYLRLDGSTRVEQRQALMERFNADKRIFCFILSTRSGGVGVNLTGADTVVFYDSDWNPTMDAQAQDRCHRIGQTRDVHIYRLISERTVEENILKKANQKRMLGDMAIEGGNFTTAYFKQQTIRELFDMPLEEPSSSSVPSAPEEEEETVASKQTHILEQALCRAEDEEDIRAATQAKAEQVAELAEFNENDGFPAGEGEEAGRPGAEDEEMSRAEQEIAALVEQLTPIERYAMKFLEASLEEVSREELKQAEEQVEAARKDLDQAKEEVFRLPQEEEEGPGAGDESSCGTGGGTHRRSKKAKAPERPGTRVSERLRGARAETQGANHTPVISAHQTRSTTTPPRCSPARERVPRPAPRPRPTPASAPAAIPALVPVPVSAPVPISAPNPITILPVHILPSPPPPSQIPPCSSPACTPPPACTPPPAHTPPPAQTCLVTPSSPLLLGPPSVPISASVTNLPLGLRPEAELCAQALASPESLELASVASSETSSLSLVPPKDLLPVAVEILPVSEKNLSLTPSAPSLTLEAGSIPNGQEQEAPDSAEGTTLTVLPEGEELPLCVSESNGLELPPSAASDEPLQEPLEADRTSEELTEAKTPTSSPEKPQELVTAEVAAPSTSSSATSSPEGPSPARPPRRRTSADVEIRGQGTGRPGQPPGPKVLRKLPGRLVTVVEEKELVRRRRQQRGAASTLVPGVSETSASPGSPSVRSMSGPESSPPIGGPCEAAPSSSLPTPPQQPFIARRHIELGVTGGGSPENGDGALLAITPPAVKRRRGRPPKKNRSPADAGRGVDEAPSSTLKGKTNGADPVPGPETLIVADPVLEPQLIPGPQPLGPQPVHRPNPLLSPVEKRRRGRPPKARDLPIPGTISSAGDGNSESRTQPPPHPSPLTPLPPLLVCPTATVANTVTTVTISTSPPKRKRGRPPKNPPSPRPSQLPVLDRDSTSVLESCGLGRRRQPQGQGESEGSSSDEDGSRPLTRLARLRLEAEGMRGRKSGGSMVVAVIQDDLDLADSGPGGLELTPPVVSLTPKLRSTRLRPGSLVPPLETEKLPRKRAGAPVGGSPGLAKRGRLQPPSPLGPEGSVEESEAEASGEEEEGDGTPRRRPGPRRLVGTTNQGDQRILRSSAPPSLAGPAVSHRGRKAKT
Chain of UniProt O00193 (O00193 whole entry, looked up): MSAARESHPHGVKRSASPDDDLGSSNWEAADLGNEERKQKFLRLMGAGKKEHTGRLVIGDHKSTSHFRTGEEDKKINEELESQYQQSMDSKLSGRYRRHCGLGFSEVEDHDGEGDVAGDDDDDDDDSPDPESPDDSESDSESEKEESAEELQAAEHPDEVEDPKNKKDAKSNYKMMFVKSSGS
Chain of UniProt Q9NVC3 (Q9NVC3 whole entry, looked up): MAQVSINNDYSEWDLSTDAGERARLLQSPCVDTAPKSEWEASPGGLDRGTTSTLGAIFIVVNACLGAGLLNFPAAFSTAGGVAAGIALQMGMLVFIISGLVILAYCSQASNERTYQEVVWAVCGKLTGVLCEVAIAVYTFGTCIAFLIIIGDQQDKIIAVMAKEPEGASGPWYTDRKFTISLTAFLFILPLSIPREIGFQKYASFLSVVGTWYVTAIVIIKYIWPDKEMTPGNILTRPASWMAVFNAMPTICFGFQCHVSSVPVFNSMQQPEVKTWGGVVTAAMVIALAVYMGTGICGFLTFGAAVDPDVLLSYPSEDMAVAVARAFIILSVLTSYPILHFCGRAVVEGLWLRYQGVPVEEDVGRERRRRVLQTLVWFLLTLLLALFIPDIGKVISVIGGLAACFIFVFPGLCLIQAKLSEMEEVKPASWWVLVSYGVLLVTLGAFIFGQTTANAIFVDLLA
Chain of UniProt P23497 (P23497 whole entry, looked up): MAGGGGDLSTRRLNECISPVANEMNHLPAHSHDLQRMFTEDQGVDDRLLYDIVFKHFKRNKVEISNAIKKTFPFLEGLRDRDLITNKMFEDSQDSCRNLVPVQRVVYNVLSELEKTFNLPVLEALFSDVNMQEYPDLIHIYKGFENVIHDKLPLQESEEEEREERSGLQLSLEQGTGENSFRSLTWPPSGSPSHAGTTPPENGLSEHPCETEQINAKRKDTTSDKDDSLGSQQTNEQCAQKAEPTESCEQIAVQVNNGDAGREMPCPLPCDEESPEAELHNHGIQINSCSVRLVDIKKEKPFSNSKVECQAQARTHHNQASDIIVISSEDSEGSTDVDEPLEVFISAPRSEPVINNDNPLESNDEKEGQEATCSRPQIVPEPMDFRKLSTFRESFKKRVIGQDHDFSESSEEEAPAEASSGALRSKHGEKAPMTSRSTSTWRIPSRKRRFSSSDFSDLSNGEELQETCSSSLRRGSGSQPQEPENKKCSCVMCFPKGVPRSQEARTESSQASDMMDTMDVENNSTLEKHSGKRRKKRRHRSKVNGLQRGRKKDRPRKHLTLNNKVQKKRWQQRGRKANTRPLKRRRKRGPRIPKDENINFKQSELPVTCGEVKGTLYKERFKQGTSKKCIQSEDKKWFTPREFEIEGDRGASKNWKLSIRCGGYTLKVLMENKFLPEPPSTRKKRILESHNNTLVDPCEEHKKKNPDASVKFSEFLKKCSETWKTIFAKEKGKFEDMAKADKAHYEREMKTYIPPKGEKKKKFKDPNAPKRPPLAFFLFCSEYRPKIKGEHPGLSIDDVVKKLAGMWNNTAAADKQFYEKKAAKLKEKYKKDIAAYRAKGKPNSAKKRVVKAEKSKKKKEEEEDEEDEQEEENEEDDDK
Chain of UniProt Q9Y5M8 (Q9Y5M8 whole entry, looked up): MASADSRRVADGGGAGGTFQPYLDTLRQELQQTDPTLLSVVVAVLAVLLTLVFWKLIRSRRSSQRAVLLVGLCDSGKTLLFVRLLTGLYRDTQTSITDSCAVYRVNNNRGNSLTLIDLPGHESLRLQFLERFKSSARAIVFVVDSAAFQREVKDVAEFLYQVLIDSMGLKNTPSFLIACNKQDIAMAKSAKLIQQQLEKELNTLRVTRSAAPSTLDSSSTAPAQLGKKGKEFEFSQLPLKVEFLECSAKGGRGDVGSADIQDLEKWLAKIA

log2 fold change, inactive:
SMAP (UniProt O00193) 0.02
TGFBR1 isoform 2 (UniProt P36897) -0.054
SLC7A6OS (UniProt Q96CW6) -0.037
TK1 (UniProt P04183) -0.027
TACC2 (UniProt O95359) -0.073
TATDN2 (UniProt Q93075) 0.06
STK11IP (UniProt Q8N1F8) 0.016
SRXN1 (UniProt Q9BYN0) 0.09
SSRP1 (UniProt Q08945) -0.013
STK38L (UniProt Q9Y2H1) 0.05
TAF9 (UniProt Q16594) 0.055
SP1 (UniProt P08047) -0.088
SRPRB (UniProt Q9Y5M8) 0.045
SLC38A7 (UniProt Q9NVC3) -0.004
SP100 isoform 4 (UniProt P23497) 0.02
SMARCA4 (UniProt P51532) -0.115
SLC44A2 isoform 2 (UniProt Q8IWA5) -0.289
TBC1D20 isoform 3 (UniProt Q96BZ9) 0.03
SRSF6 (UniProt Q13247) -0.299
SPIRE1 (UniProt Q08AE8) 0.023
SRC isoform 2 (UniProt P12931) 0.199
SMG1 (UniProt Q96Q15) -0.187
SRCAP (UniProt Q6ZRS2) 0.001
